Here are results for 6 molecules from PubChem BioAssay (EPA / NIEHS).

Experiment [1] in a line: BSK_3C_TissueFactor: BioMAP Diversity Plus: 3C Assay for Tissue Factor Biomarker Activity (AID 2282997). Particulars: BioMAP 3C HUVEC, tissue factor biomarker readout; actives raise or lower the signal. The method, boiled down: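 Tissue factor on primary human umbilical vein endothelium was read by ELISA 24 h after dosing, gain or loss relative to DMSO. Cytotoxicity ran alongside via SRB (0.1%, TCA-fixed, 560 nm).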

Read-out in experiment [2]: Intercellular Adhesion Molecule 1 (ICAM1), ICAM1 (gene 3383)
Put plainly: BSK_3C_ICAM1: BioMAP Diversity Plus: 3C Assay for Intercellular Adhesion Molecule 1 (ICAM1) Biomarker Activity (AID 2283003). The note with it: primary human endothelial cells (HUVEC); actives raise or lower the signal. The method, boiled down:
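ELISA readout of ICAM1 in human umbilical vein endothelial cells in the 3C system, taken 24 h post-dose. Gain or loss of signal versus DMSO was fitted in both directions, with SRB total-protein staining run in parallel.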

Read-out in experiment [3]: E-selectin (Homo sapiens) (UniProt P16581)
Put plainly: BSK_3C_Eselectin: BioMAP Diversity Plus: 3C Assay for Eselectin Biomarker Activity (AID 2283015).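 Further: cell surface E-selectin protein quantified by ELISA 24 h after dosing.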 The note with it: primary human endothelial cells (HUVEC); actives raise or lower the signal. The method, boiled down: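 E-selectin ELISA readout, fitted bidirectionally relative to DMSO, taken 24 h post-dosing in HUVEC cultures of the 3C system. Overt cytotoxicity tracked with sulforhodamine B staining of parallel wells.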

Read-out in experiment [4]: Pselectin, SELP (gene 6403)
The experiment in a line: BSK_4H_Pselectin: BioMAP Diversity Plus: 4H Assay for Pselectin Biomarker Activity (AID 2283026). The note with it: primary human endothelial cells (HUVEC); actives raise or lower the signal. The method, boiled down: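 ELISA of surface P-selectin on HUVEC, 24 h after dosing, with parallel SRB staining (0.1% after 10% TCA fixation, 560 nm) for overt cytotoxicity. Activity fitted in both directions relative to DMSO.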

Read-out in experiment [5]: Human Leukocyte Antigen - DR isotype (HLADR), HLA-DRA (gene 3122)
Put plainly: BSK_BE3C_HLADR: BioMAP Diversity Plus: BE3C Assay for Human Leukocyte Antigen - DR isotype (HLADR) Biomarker Activity (AID 2283032). Particulars: primary human bronchial epithelial cells; actives raise or lower the signal. In short, it runs like this:
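Cell-surface HLA-DR ELISA readout at 24 h after dosing in the BE3C primary human lung bronchial epithelial system; gain or loss of signal against DMSO, with parallel sulforhodamine B staining of total protein for overt cytotoxicity.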

Read-out in experiment [6]: Vascular cell adhesion molecule 1 (VCAM1), VCAM1 (gene 7412)
Put plainly: BSK_4H_VCAM1: BioMAP Diversity Plus: 4H Assay for Vascular cell adhesion molecule 1 (VCAM1) Biomarker Activity (AID 2283033).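 Further: cell-surface VCAM-1 protein measured by ELISA.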 The note with it: primary human endothelial cells (HUVEC); actives raise or lower the signal. The method, boiled down:
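VCAM-1 ELISA read 24 h after chemical dosing of HUVEC in the BioMAP 4H system, with gain or loss of signal fitted relative to DMSO. Parallel SRB staining (560 nm) checked overt cytotoxicity.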

Read-out in experiment [7]: Interferon-gamma inducible Protein 10 (IP10), CXCL10 (gene 3627)
Put plainly: BSK_BE3C_IP10: BioMAP Diversity Plus: BE3C Assay for Interferon-gamma inducible Protein 10 (IP10) Biomarker Activity (AID 2283034). Particulars: primary human bronchial epithelial cells; actives raise or lower the signal. The method, boiled down:
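IP-10 quantified by ELISA in human primary bronchial epithelial cell cultures at 24 hours post-dosing. Gain or loss of signal fitted relative to DMSO; parallel SRB staining assessed overt cytotoxicity.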

Read-out in experiment [8]: urokinase plasminogen activator (uPA), PLAU (gene 5328)
The experiment in a line: BSK_BE3C_uPA: BioMAP Diversity Plus: BE3C Assay for urokinase plasminogen activator (uPA) Biomarker Activity (AID 2283038).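 Further: uPA protein level quantified by ELISA in cell cultures; uPA read one day after compound addition.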 The note with it: primary human bronchial epithelial cells; actives raise or lower the signal. The method, boiled down: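 ELISA for uPA on human primary bronchial epithelial cultures 24 h post-treatment, gain or loss against DMSO. Parallel SRB staining (0.1% after 10% TCA fixation, 560 nm) assessed overt cytotoxicity.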

Read-out in experiment [9]: Interleukin-6 (IL6), IL6 (gene 3569)
The experiment in a line: BSK_CASM3C_IL6: BioMAP Diversity Plus: CASM3C Assay for Interleukin-6 (IL6) Biomarker Activity for (AID 2283040). Particulars: primary human coronary artery smooth muscle cells; actives raise or lower the signal.

Read-out in experiment [10]: Tissue Factor, F3 (gene 2152)
Put plainly: BSK_CASM3C_TissueFactor: BioMAP Diversity Plus: CASM3C Assay for Tissue Factor Biomarker Activity (AID 2283052).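 Further: cell surface tissue factor protein level read by ELISA.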 Particulars: primary human coronary artery smooth muscle cells; actives raise or lower the signal.

Read-out in experiment [11]: Urokinase-type plasminogen activator receptor (uPAR), PLAUR (gene 5329)
Put plainly: BSK_CASM3C_uPAR: BioMAP Diversity Plus: CASM3C Assay for Urokinase-type plasminogen activator receptor (uPAR) Biomarker Activity (AID 2283054).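 Further: cell-surface uPAR protein level quantified by ELISA.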 The note with it: primary human coronary artery smooth muscle cells; actives raise or lower the signal.

Read-out in experiment [12]: Collagen III, COL3A1 (gene 1281)
The experiment in a line: BSK_hDFCGF_CollagenIII: BioMAP Diversity Plus: hDFCGF Assay for Collagen III Biomarker Activity (AID 2283056). The note with it: primary human foreskin fibroblasts; actives raise or lower the signal. In short, it runs like this:
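ELISA readout of Collagen III in human dermal (foreskin) fibroblasts, taken 24 h post-treatment. Gain or loss relative to DMSO vehicle fitted in both directions.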

Read-out in experiment [13]: Epidermal growth factor receptor (EGFR), EGFR (gene 1956)
The experiment in a line: BSK_hDFCGF_EGFR: BioMAP Diversity Plus: hDFCGF Assay for Epidermal growth factor receptor (EGFR) Biomarker Activity (AID 2283057). The note with it: primary human foreskin fibroblasts; actives raise or lower the signal. In short, it runs like this: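 EGFR levels by ELISA in human dermal fibroblast cultures, 24 h post-treatment, fitted bidirectionally versus DMSO. Parallel wells stained with sulforhodamine B to detect overt cytotoxicity.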

Read-out in experiment [14]: Interleukin-8 (IL8), CXCL8 (gene 3576)
The experiment in a line: BSK_LPS_IL8: BioMAP Diversity Plus: LPS Assay for Interleukin-8 (IL8) Biomarker Activity (AID 2283078). Particulars: primary human HUVEC with PBMC; actives raise or lower the signal. The method, boiled down: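 ELISA read-out of IL-8 after 24 h chemical treatment of LPS-activated endothelial/PBMC human primary co-cultures. Changes either up or down relative to DMSO; overt cytotoxicity checked by sulforhodamine B staining in parallel wells.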

Read-out in experiment [15]: Tissue Factor, F3 (gene 2152)
The experiment in a line: BSK_LPS_TissueFactor: BioMAP Diversity Plus: LPS Assay for Tissue Factor Biomarker Activity (AID 2283084). Particulars: primary human HUVEC with PBMC; actives raise or lower the signal. The method, boiled down:
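Compound was added to an endothelial cell/PBMC co-culture, and after 24 h tissue factor (CD142) was read by ELISA. Gain or loss of signal was fitted against a DMSO baseline, and parallel SRB staining (560 nm) tracked overt cytotoxicity.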

The nature of experiment [16]: ATG_EGR_CIS: Attagene CIS-FACTORIAL HepG2 Assay for human Early Growth Response 1 (EGR1) (AID 2282938). The note with it: HepG2 Attagene CIS-FACTORIAL EGR reporter mRNA; actives raise or lower the signal. In short, it runs like this: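 Read-out: fluorescent reporter-mRNA fragments resolved by capillary electrophoresis after RT-PCR, 24 h post-dose in transiently transfected HepG2. Endogenous transcription-factor activity reported via cis-element-regulated reporter units; gain or loss fitted relative to DMSO.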

Experiment [17] deals with Hepatocyte nuclear factor 6 (Homo sapiens) (UniProt Q9UBC0). Put plainly: ATG_HNF6_CIS: Attagene CIS-FACTORIAL HepG2 Assay for human Hepatocyte Nuclear Factor 6 (HNF6) (AID 2282952). The note with it: HepG2 Attagene cis-factorial HNF6 reporter transcription; actives raise or lower the signal. The method, boiled down:
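Endogenous factor activity read in transiently transfected HepG2 via promoter-regulated reporter transcripts. RNA harvested 24 h post-dosing, reverse-transcribed, PCR-amplified, FAM-labelled, HpaI-digested and resolved by capillary electrophoresis; fitted in both directions against DMSO.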

The target of experiment [18] is human Peroxisome Proliferator-activated Receptor delta (PPARd), PPARD (gene 5467) (UniProt Q03181). The experiment in a line: ATG_PPARd_TRANS: Attagene TRANS-FACTORIAL HepG2 Assay for human Peroxisome Proliferator-activated Receptor delta (PPARd) (AID 2283002; active means hit-call score of the fitted dose curve at least 0.9, where 1 is the maximum). The method, boiled down:
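HepG2 cells transiently transfected with multiplexed GAL4-UAS reporter units and exogenous chimeric NR-Gal4 proteins; 24 h compound exposure. Reporter mRNA measured by RT-PCR, 6-FAM labelling, HpaI digestion and capillary electrophoresis; gain of signal versus DMSO.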

In experiment [19] the target is human Retinoid X Receptor beta (RXRb), RXRB (gene 6257) (UniProt P28702). Put plainly: ATG_RXRb_TRANS: Attagene TRANS-FACTORIAL HepG2 Assay for human Retinoid X Receptor beta (RXRb) (AID 2283013; active means hit-call score of the fitted dose curve at least 0.9, where 1 is the maximum). In short, it runs like this: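 Readout is reporter transcript induction after 24 h dosing. It is measured by RT-PCR of total RNA followed by fluorescent capillary electrophoresis. HepG2 liver cells carry transfected multiple reporter units driven by an exogenous RXRb-Gal4 fusion; activity is relative to DMSO.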
Sequence of human Retinoid X Receptor beta (RXRb), RXRB (gene 6257) (P28702 whole entry, looked up, the tested form may be a part): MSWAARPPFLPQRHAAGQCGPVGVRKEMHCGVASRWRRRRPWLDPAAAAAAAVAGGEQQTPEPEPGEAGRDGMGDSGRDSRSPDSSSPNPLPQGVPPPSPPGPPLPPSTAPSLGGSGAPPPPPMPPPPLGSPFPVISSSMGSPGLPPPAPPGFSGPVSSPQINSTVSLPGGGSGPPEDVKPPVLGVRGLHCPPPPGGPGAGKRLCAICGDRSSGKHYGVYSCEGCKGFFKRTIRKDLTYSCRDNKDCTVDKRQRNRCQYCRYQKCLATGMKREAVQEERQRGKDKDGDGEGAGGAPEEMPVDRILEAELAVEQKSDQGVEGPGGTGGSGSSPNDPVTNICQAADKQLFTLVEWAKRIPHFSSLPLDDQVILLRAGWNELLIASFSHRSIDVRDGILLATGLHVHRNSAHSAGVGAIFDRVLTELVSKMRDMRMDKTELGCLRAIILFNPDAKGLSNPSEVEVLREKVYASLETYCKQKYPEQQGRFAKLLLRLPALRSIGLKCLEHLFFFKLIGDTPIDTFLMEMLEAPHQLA

Experiment [20] can be described thus: ATG_M_19_TRANS: Attagene TRANS-FACTORIAL HepG2 Assay for M19 Transcription Factor (Internal Marker) (AID 2282974; active means hit-call score of the fitted dose curve at least 0.9, where 1 is the maximum). The note with it: HepG2 Attagene TRANS-FACTORIAL M19 internal marker reporter. The method, boiled down:
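24 h chemical exposure of transiently transfected HepG2 (MRTU library). RNA → oligo(dT) RT → PCR → 6-FAM labelling → HpaI cut → CE fluorescence. Positive-direction fit vs DMSO baseline; background internal-marker readout.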

Results filed as inconclusive are left out. The source holds several records for some structures; these can differ, active in one and inactive in another. Activity calls are given as the source filed them. How the source made its calls, unless noted: active means hit-call score of the fitted dose curve at least 0.9, where 1 is the maximum; inactive means score below 0.9.

What is called AC50 is the concentration giving half of the maximal activity seen.

Sequence of E-selectin (Homo sapiens) (P16581 whole entry, looked up): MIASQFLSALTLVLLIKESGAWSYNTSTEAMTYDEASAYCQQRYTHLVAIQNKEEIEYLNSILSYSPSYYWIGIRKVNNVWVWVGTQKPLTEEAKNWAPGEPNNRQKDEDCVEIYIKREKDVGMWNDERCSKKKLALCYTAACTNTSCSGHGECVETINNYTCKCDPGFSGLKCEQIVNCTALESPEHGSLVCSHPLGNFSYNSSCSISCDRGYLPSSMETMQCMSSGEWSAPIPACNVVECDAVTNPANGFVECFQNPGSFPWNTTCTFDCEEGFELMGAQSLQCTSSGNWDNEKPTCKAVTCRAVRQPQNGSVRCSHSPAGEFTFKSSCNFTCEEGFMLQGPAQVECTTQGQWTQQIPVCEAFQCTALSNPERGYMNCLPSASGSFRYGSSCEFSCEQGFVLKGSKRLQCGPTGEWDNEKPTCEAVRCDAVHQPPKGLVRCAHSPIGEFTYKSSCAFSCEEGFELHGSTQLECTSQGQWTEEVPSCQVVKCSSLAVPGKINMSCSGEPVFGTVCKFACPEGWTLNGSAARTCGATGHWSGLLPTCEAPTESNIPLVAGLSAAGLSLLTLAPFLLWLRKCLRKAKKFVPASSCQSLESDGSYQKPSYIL
Sequence of Hepatocyte nuclear factor 6 (Homo sapiens) (Q9UBC0 whole entry, looked up): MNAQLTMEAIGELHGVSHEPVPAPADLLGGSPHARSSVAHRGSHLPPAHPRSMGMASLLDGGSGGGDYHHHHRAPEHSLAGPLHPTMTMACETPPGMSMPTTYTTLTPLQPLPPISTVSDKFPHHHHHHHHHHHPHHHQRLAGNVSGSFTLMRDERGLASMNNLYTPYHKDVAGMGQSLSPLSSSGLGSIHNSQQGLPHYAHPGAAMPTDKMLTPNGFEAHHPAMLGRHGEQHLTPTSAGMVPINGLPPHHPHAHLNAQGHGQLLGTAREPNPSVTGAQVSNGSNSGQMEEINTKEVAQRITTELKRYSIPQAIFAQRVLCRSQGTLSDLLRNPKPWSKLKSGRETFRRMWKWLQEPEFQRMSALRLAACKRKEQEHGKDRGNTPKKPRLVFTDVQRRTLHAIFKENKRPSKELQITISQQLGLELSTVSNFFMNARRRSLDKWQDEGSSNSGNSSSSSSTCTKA
Sequence of human Peroxisome Proliferator-activated Receptor delta (PPARd), PPARD (gene 5467) (Q03181 whole entry, looked up, the tested form may be a part): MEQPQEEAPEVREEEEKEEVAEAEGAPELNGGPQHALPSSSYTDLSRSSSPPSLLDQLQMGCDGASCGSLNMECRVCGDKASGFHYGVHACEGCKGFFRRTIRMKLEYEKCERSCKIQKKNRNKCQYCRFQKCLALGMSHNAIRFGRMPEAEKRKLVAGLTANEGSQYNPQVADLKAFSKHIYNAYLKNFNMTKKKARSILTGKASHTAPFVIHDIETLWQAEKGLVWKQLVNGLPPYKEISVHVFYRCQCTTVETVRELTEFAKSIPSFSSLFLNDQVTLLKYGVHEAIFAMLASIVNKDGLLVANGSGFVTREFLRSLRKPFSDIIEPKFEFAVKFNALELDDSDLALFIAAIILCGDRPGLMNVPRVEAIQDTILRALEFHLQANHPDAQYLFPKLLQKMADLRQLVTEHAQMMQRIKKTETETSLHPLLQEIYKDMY

Turning to `Cc1c(C(N)=O)cc([N+](=O)[O-])cc1[N+](=O)[O-]`, the result in experiment [1], in [2], in [3], in experiment [4], in experiment [5] and in experiment [6] was inactive. For the same molecule, the outcome in experiment [7], in [8], in [9], in experiment [10], in experiment [11] and in experiment [12] was inactive. For the same molecule, the result in experiment [13], in experiment [14] and in experiment [15] was inactive. The AC50 in experiment [5] is 27.8 µM (active); in experiment [7], 32.6 µM (active).

For `Oc1ccc(Oc2ccccc2)cc1`, the call in [16], in experiment [17] and in [18] was inactive. Also, the concentration at half-maximal activity (AC50) in experiment [19] was 59.2 µM (active).

On to `CCC[Si](OC(C)=O)(OC(C)=O)OC(C)=O`, for which the result in experiment [1], in experiment [2], in experiment [3], in experiment [4], in [5] and in [6] was inactive. Moreover, the outcome in experiment [7], in experiment [8], in experiment [9], in experiment [10], in [11] and in experiment [12] was inactive. For the same molecule, the result in [13], in experiment [14] and in experiment [15] was inactive. Besides, in experiment [11], the AC50 was 3.83 µM (active).

For `CCO[Si](OCC)(OCC)c1ccccc1`, the outcome in [17], in experiment [20] and in experiment [19] was inactive.

On to `N#CCN(CC#N)CCN(CC#N)CC#N`, for which the result in experiment [17], in [20] and in experiment [19] was inactive.

For `COc1cc(CNC(=O)CCCC/C=C/C(C)C)ccc1O`, the result in [1], in experiment [2], in experiment [3], in [4], in experiment [5] and in [6] was inactive. The outcome in experiment [7], in [8], in experiment [9], in experiment [10], in [11] and in [12] was inactive. The outcome in [13], in experiment [14] and in [15] was inactive.
